Data: PubChem BioAssay (Tox21)
Inconclusive results are not listed. Unmarked numbers belong to inactive results. The call rests on the fitted dose curve; in most records, active means well fitted cell-killing curve with a large enough effect in the repeat runs; inconclusive means weak or mixed curves, or effect the other way; inactive means flat fitted curve, though single readings scatter.
On the % scale 0 is the no-effect control and ±100 the full control effect.

Assay: qHTS assay to identify small molecule antagonists of the estrogen related receptor signaling pathway with the pleiotropic PPARgamma coactivator (PGC) cell viability counter screen (AID 1224822;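 further: viability read after 17.5 h compound exposure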)
Conditions: ERR/PGC reporter cell line viability counter screen; series mostly up to 46.1 µM; viability change, negative = cytotoxic: at the top concentration
Text: National Center for Advancing Translational Sciences [NCATS]
NIH Chemical Genomics Center [NCGC]
U.S. Environmental Protection Agency [EPA]
National Institutes of Environmental Health Sciences [NIEHS]
National Toxicology Program [NTP]
U.S. Food and Drug Administration [FDA]
Estrogen related receptors (ERRs), the first orphan nuclear receptors discovered, play an important role in the control of cellular energy metabolism. ERRs are required for high-energy production in response to the environmental challenges. The pleiotropic PPARgamma coactivator (PGC) is a major partner of ERR and a key regulator in energy homeostasis. Together they have been implicated in the etiology of metabolic disorders such as Type 2 diabetes and metabolic syndrome. ERR-alpha was also identified as an adverse marker for breast cancer progression; ERR-alpha-positive tumors have a poor prognosis. To screen and to identify environmental compounds that perturb the ERR and PGC/ERR signaling pathways could provide valuable information for potential therapeutic or preventive measures in the treatment of metabolic disease. To differentiate true PGC/ERR antagonists or agonist from cytotoxic substances, the assay is multiplexed with cell viability assay.
Tox21 Assay Protocol Summary:
The PGC/ERR cells were dispensed at 2,000 cells/5 ul/well in 1536-well white plates using a Multidrop dispenser. After the assay plates were incubated at a 37 C/5% CO2 incubator for 6 hours, 23 nL of compounds dissolved in DMSO, positive and negative controls or DMSO only was transferred to the assay plate by a pin tool. The plates were incubated at 37 C for 17.5 hours. 1 ul/well of CellTiter-Fluor reagent was added into the assay plates using a Flying Reagent Dispenser. After 30 min incubation at 37 C/5% CO2, the fluorescence intensity in the plates was measured using a ViewLux plate reader.
In the case of CC(C)NCC(O)COc1ccc(CC(N)=O)cc1 (stereo not drawn), the “viability change, negative = cytotoxic” value is reported as 4.67%.
For CC(C)NCC(O)c1cc(O)cc(O)c1 (stereo not drawn), the “viability change, negative = cytotoxic” value was 1.54%.
In the case of OC(CCN1CCCCC1)(c1ccccc1)C1CCCCC1 (stereo not drawn), the “viability change, negative = cytotoxic” value is reported as -18.7%.
In the case of NC(N)=N/N=C/c1c(Cl)cccc1Cl, the “viability change, negative = cytotoxic” value is reported as -18.4%.
In the case of O=C(c1ccccc1)c1ccc2n1CCC2C(=O)O (stereo not drawn), the “viability change, negative = cytotoxic” value is reported as 3.26%.
For COc1ccc([C@@H]2Sc3ccccc3N(CCN(C)C)C(=O)[C@@H]2OC(C)=O)cc1, the “viability change, negative = cytotoxic” value was -5.29%.
In the case of CN(C)C/C=C(/c1ccc(Br)cc1)c1cccnc1, the “viability change, negative = cytotoxic” value is reported as -8.49%.
With CCOC(=O)C1=C(C)NC(C)=C(C(=O)OC)C1c1cccc([N+](=O)[O-])c1 (stereo not drawn) the “viability change, negative = cytotoxic” value was -18.6%.
In the case of CN(C)CC/C=C1\c2ccccc2COc2ccccc21, the “viability change, negative = cytotoxic” value is reported as -15.7%.
In the case of CCC(C)N(C)C(=O)c1cc2ccccc2c(-c2ccccc2Cl)n1 (stereo not drawn), the “viability change, negative = cytotoxic” value is reported as -14.7%.
For O=C(O)/C=C/c1cnc[nH]1, the “viability change, negative = cytotoxic” value was 8.62%.
For CN(C(=O)CCCOc1ccc2[nH]c(=O)ccc2c1)C1CCCCC1, the “viability change, negative = cytotoxic” value was 2.22%.
With CN(C)CC[C@@H](c1ccc(Br)cc1)c1ccccn1 the “viability change, negative = cytotoxic” value was -14.5%.
